These results are taken from PubChem BioAssay AID1053118 (Broad Institute, 2014).

Results with a measured potency or affinity are listed apart. Calls of active or inactive are those of the source.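 How the source made its calls: active means fitted half-maximal concentration for ATP signal loss at most twice the top valid dose; inconclusive means flat curve between -70 and -30%, or an invalid fit; inactive means flat within ±30%, wrong direction, or potency past limit.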

A short description of the experiment: viability loss in HepG2 hepatoma cells – cell-based, cherry-picks, set 5, cytotoxicity control, dose response (AID 1053118). The conditions noted are these: ATP luminescence, 72 h; series mostly up to 26 µM.
Turning to `COC(=O)C[C@H]1CC[C@@H]2[C@H](COc3ccc(NC(=O)Cc4cccs4)cc3C(=O)N2C)O1`, the compound was classed as inactive.

For `C[C@H](O)C#Cc1ccc2c(c1)O[C@@H](CN(C)C)[C@H](C)CN([C@@H](C)CO)S2(=O)=O`, the compound was classed as inactive.

Consider `C[C@@H]1CN([C@H](C)CO)C(=O)c2cc(NC(=O)CCCN(C)C)ccc2O[C@@H]1CN(C)Cc1ccc(-c2ccccc2)cc1`, for which the outcome was inactive.

Turning to `COCC(=O)Nc1ccc2c(c1)C(=O)N(C)[C@@H]1CC[C@@H](CC(=O)NCc3ccccc3Cl)O[C@H]1CO2`, the result was inactive.

For the compound `C[C@@H]1CN([C@H](C)CO)C(=O)c2cc(-c3ccccc3)cnc2O[C@@H]1CN(C)Cc1ccccc1`, the compound was classed as inactive.

As for `CCN1CCN(C(c2ccccc2)c2nnnn2Cc2ccccc2)CC1` (stereo not given), the result was inactive.

Regarding `O=C(Nc1ccccc1F)N1C[C@H]2[C@@H](c3ccccc31)[C@H](CO)N2C(=O)C1CC1`, the compound was classed as inactive.

With `c1ccc2[nH]c(SCc3cn4cccnc4n3)nc2c1`, the compound was classed as inactive.

In the case of `N#Cc1ccc(-c2ccc3c(c2)[C@@H]2[C@@H](CCN2S(=O)(=O)c2cccc(F)c2)[C@H](CO)N3)cc1`, the compound was classed as inactive.

`C[C@@H]1CN([C@H](C)CO)C(=O)c2cc(NC(=O)C3CCCCC3)ccc2O[C@@H]1CN(C)Cc1ccc(-c2ccccc2)cc1`: the result was inactive.

For `C[C@@H]1CN([C@H](C)CO)C(=O)c2cc(-c3ccccc3)cnc2O[C@H]1CN(C)C(=O)c1cccc(F)c1`, the outcome was inactive.

As to `COc1cccc(-c2ccc3c(c2)[C@@H]2[C@@H](CCN2S(=O)(=O)c2cccc(OC)c2)[C@H](CO)N3)c1`, the call was inactive.

For `O=C(Nc1ccccc1F)N1C[C@H]2[C@@H](c3ccccc31)[C@@H](CO)N2C(=O)C1CC1`, the compound was classed as inactive.

`Cc1ccc(S(=O)(=O)N2CC3(C)CN(S(=O)(=O)c4ccc(C)cc4)CC(C)(C2)C3=O)cc1`: the call was inactive.

For `CN(C)C(=O)c1ccc(-c2ccc3c(c2)[C@@H]2[C@@H](CCN2C(=O)c2ccc(F)cc2)[C@H](CO)N3C)cc1`, the call was inactive.

As to `Cc1ccc(C(O)c2ncc(-c3cccc4ccccc34)[nH]2)cc1F` (stereo not given), the call was inactive.

For `COc1ccc(-c2oc3ncnc(NCCCN4CCOCC4)c3c2-c2ccc(OC)cc2)cc1`, the call was inactive.

For `CCOC(=O)c1cnc(SCc2nc(N)nc(Nc3ccc(OC)cc3)n2)nc1N`, the compound was classed as inactive.

Turning to `C[C@H](O)C#Cc1ccc2c(c1)O[C@@H](CN(C)C)[C@H](C)CN([C@H](C)CO)S2(=O)=O`, the outcome was inactive.

For the compound `C[C@H]1CN([C@@H](C)CO)C(=O)c2cc(NC(=O)C3CCCCC3)ccc2O[C@H]1CN(C)Cc1ccc(-c2ccccc2)cc1`, the call was inactive.

With `Cc1ccc(S(=O)(=O)N2CC[C@@H]3[C@H](CO)Nc4ccc(-c5cccc(C(=O)N(C)C)c5)cc4[C@@H]32)cc1`, the compound was called inactive.

For `CO[C@H]1CN(C)C(=O)c2cc(NC(C)=O)ccc2OC[C@@H](C)N(C(=O)CN2CCOCC2)C[C@H]1C`, the outcome was inactive.

In the case of `C[C@@H]1CN([C@@H](C)CO)C(=O)c2cc(NC(=O)CCCN(C)C)ccc2O[C@@H]1CN(C)Cc1ccc(-c2ccccc2)cc1`, the result was inactive.

With `CN1c2ccc(-c3ccccc3)cc2[C@@H]2[C@@H](CCN2C(=O)CN2CCOCC2)[C@H]1CO`, the compound was classed as inactive.

Take `Cc1ccc([N+](=O)[O-])cc1NC(=O)CN(C(=O)c1ccccc1Cl)C1CCCCC1`: the compound was called inactive.

On to `C[C@@H]1CN([C@H](C)CO)C(=O)c2cccc(NC(=O)Nc3ccc(C(F)(F)F)cc3)c2O[C@H]1CN(C)C(=O)Nc1cccc2ccccc12`, for which the result was inactive.

With `CN1c2ccc(-c3ccccc3)cc2[C@@H]2[C@@H](CCN2C(=O)CN2CCOCC2)[C@@H]1CO`, the result was inactive.

On to `C[C@@H]1CN([C@@H](C)CO)C(=O)c2cccc(NC(=O)Nc3ccc(C(F)(F)F)cc3)c2O[C@H]1CN(C)C(=O)Nc1cccc2ccccc12`, for which the compound was called inactive.

With `N#C[C@@H]1[C@H](c2ccccc2C2=CCCCC2)[C@H](CO)N1S(=O)(=O)c1ccccc1`, the call was inactive.

On to `CO[C@H]1CN(C)C(=O)c2cc(NC(=O)Nc3ccc(Cl)c(Cl)c3)ccc2OC[C@@H](C)NC[C@H]1C`, for which the call was inactive.

Take `CCN(Cc1ccncc1)C(=O)c1ccc2c(c1)S(=O)(=O)c1ccccc1C2=O`: the compound was called inactive.

For the compound `COc1ccccc1CNc1nc(NCc2cnc(C)cn2)c2sccc2n1`, the outcome was inactive.

For the compound `COC(=O)C[C@@H]1CC[C@H]2[C@H](COc3ccc(NC(=O)Cc4cccs4)cc3C(=O)N2C)O1`, the call was inactive.

For `CC1(C)Cc2c(C#N)c(SCC(=O)c3ccccc3)nc(N3CCOCC3)c2CS1`, the result was inactive.

Consider `CC(C)CNC(=O)c1coc(=O)c(Br)c1`, for which the compound was classed as inactive.
